Data as given in PMC9911399, “Two distinct binding modes provide the RNA-binding protein RbFox with extraordinary sequence specificity”.
Numbering of substitutions follows the chain as printed; changes in the protein carry UniProt numbers. Over roughly 16,000 sequences, “ka relative to ugcaugu” has its median near 0.0091; the highest 2% begin near 0.032. Only a selection was taken, and the highest values are over-represented in it overall.

T1: RBFOX1 RRM (Homo sapiens, UniProt Q9NWB1 109-208)
T1 sequence: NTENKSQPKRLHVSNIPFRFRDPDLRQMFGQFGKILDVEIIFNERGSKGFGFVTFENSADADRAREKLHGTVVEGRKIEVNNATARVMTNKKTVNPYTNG

B1: CGGAACU (DNA:RNA)
RNA: GGGAGACCGGAAUUCAGAUUGUCCCGGAACUUUAAAUCCCGUCGUAGCCACCA
DNA 1: CAATCTGAATTCCGGTCTCCC
DNA 2: TGGTGGCTACGACGGGATT
B2: GGGAGCU (DNA:RNA)
RNA: B1 RNA with C25G, A29G
DNA 1: CAATCTGAATTCCGGTCTCCC
DNA 2: TGGTGGCTACGACGGGATT
B3: CGGGAGC (DNA:RNA)
RNA: B1 RNA with A28G, C30G, U31C
DNA 1: CAATCTGAATTCCGGTCTCCC
DNA 2: TGGTGGCTACGACGGGATT
B4: GGAAGCU (DNA:RNA)
RNA: B1 RNA with C25G, G27A, A29G
DNA 1: CAATCTGAATTCCGGTCTCCC
DNA 2: TGGTGGCTACGACGGGATT
B5: GGGGAGC (DNA:RNA)
RNA: B1 RNA with C25G, A28G, C30G, U31C
DNA 1: CAATCTGAATTCCGGTCTCCC
DNA 2: TGGTGGCTACGACGGGATT
B6: CGGAGCU (DNA:RNA)
RNA: B1 RNA with A29G
DNA 1: CAATCTGAATTCCGGTCTCCC
DNA 2: TGGTGGCTACGACGGGATT
B7: GGAGAGC (DNA:RNA)
RNA: B1 RNA with C25G, G27A, A28G, C30G, U31C
DNA 1: CAATCTGAATTCCGGTCTCCC
DNA 2: TGGTGGCTACGACGGGATT
B8: GGGAAGC (DNA:RNA)
RNA: B1 RNA with C25G, C30G, U31C
DNA 1: CAATCTGAATTCCGGTCTCCC
DNA 2: TGGTGGCTACGACGGGATT
B9: GGAACUU (DNA:RNA)
RNA: B1 RNA with C25G, G27A, A29C, C30U
DNA 1: CAATCTGAATTCCGGTCTCCC
DNA 2: TGGTGGCTACGACGGGATT
B10: GGGAACU (DNA:RNA)
RNA: B1 RNA with C25G
DNA 1: CAATCTGAATTCCGGTCTCCC
DNA 2: TGGTGGCTACGACGGGATT
B11: GGAGCUU (DNA:RNA)
RNA: B1 RNA with C25G, G27A, A28G, A29C, C30U
DNA 1: CAATCTGAATTCCGGTCTCCC
DNA 2: TGGTGGCTACGACGGGATT
B12: CGGAAGC (DNA:RNA)
RNA: B1 RNA with C30G, U31C
DNA 1: CAATCTGAATTCCGGTCTCCC
DNA 2: TGGTGGCTACGACGGGATT

Each binder was assayed against T1, RBFOX1 RRM (assay: EMSA; HiTS-Eq, 1 nM pool, 10 min; buffer printed only for the single-RNA assays: 10 mM Tris pH 7.5, 150 mM NaCl, 3.4 mM EDTA, 0.001% NP-40, 30 C). Details: tags: His6 N-terminal (pET28a); label: 5' 32P.
Procedure, shortened: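 A pool of RNA with 7 randomized nucleotides, 5′-radiolabelled and with DNA-annealed flanks, was equilibrated at 1 nM for 10 min in 50 µL with purified RbFox RRM, wild type or mutant, across increasing protein concentrations. Free RNA was separated by 8% native PAGE, excised, reverse-transcribed, barcoded by PCR and sequenced. Relative association constants were obtained from read-count changes of each RNA species versus the control reaction and normalised to the cognate motif.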

Binder	binding signal
B1	0.0254 KA relative to UGCAUGU
B2	0.035 KA relative to UGCAUGU
B3	0.0286 KA relative to UGCAUGU
B4	0.0135 KA relative to UGCAUGU
B5	0.0326 KA relative to UGCAUGU
B6	0.0245 KA relative to UGCAUGU
B7	0.0169 KA relative to UGCAUGU
B8	0.036 KA relative to UGCAUGU
B9	0.0138 KA relative to UGCAUGU
B10	0.0404 KA relative to UGCAUGU
B11	0.0232 KA relative to UGCAUGU
B12	0.0209 KA relative to UGCAUGU
